Experimental data as given in the supplement of paper PMC9844399.
Structures can show the parent of a compound that is named as a salt.

system: HeLa; experiment: nuclear count per well, robust Z-score vs DMSO; higher = more cells (less toxicity); conditions: 10 µM; 6 h
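Further: Hoechst-stained nuclei counted by automated confocal imaging of four fields per well in 384-well plates, with the robust Z-score based on the per-plate DMSO median and robust SD.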

Row | Compound | nuclear count per well
1 | Cc1c(C(=O)c2cccc3ccccc23)c2cccc3c2n1[C@H](CN1CCOCC1)CO3 [WIN 55,212-2 mesylate] | 0.0402
2 | CC1=C(CC/C(C)=C/CCC2=CC[C@H](C3=CC(=O)O[C@H]3O)O[C@H]2O)C(C)(C)CCC1 [Manoalide] | 0.359
3 | O=P1(N(CCCl)CCCl)NCCCO1 (stereo not drawn) [Cyclophosphamide] | 0.528
4 | O=C(NCCN1CCC2(CC1)C(=O)NCN2c1cccc(F)c1)c1ccc2ccccc2c1 | -1.14
5 | C=CCN1C[C@H](C(=O)N(CCCN(C)C)C(=O)NCC)C[C@@H]2c3cccc4[nH]cc(c34)C[C@H]21 [Cabergoline] | -0.326
6 | CC(=O)C1=C(O)[C@@H]2[C@H]3c4c[nH]c5cccc(c45)C[C@H]3C(C)(C)N2C1=O [Cyclopiazonic acid] | -0.298
7 | CC[C@@H](CO)NC(=O)[C@@H]1C=C2c3cccc4[nH]cc(c34)C[C@H]2N(C)C1 [Methylergonovine Maleate] | -0.258
8 | Cn1c(CCCC(=O)O)nc2cc(N(CCCl)CCCl)ccc21 | 0.521
